Test results from PubChem BioAssay (NCI).
Compounds without any hit were thinned out: in the full panel of roughly 79,000, 15% have a hit. Activity calls are given as the source filed them. No stated cut-off is given here; in the data, active means growth inhibition above about 70%; inactive means the rest.

Experiments:
[1] = NCI Yeast Anticancer Drug Screen. Data for the rad50 strain (AID 155);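 further: 0% = growth of vehicle-only cultures of the same strain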; conditions: S. cerevisiae rad50 strain growth inhibition, active compounds read high
How it was run: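 Relative growth inhibition (compound vs vehicle) was measured in yeast with a defined repair-gene alteration.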

[2] = NCI Yeast Anticancer Drug Screen. Data for the mec2-1 strain (AID 157); conditions: S. cerevisiae mec2-1 strain, active compounds read high
How it was run: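 Yeast mec2-1 mutant treated with compound. Readout: growth inhibition vs vehicle controls.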

[3] = NCI Yeast Anticancer Drug Screen. Data for the sgs1 mgt1 strain (AID 161);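 further: 0% = growth of cultures given vehicle only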; conditions: S. cerevisiae sgs1 mgt1 strain, active compounds read high
How it was run: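 Test agents were incubated with a DNA-repair-mutant yeast strain. Growth was then read and compared against vehicle-treated controls.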

[4] = NCI Yeast Anticancer Drug Screen. Data for the cln2 rad14 strain (AID 165);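 further: 0% = growth equal to vehicle treated cultures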; conditions: S. cerevisiae cln2 rad14 strain, active compounds read high
How it was run: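 cln2 rad14 yeast strain; compound exposure; growth inhibition read vs vehicle controls.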

[5] = NCI Yeast Anticancer Drug Screen. Data for the bub3 strain (AID 167); conditions: S. cerevisiae bub3 mutant strain, active compounds read high
How it was run: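 Screening used yeast with an engineered genetic alteration affecting cell cycle control. Compound-exposed cultures were compared with vehicle cultures, and reduced growth was taken as inhibition.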

[6] = NCI Yeast Anticancer Drug Screen. Data for the mlh1 rad18 strain (AID 175); conditions: S. cerevisiae mlh1 rad18 strain growth inhibition, active compounds read high
How it was run: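 Yeast w/ defined DNA-repair lesions; compound exposure; growth vs vehicle controls → % inhibition.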

[7] = at 5.0 µM (retest, dose inferred, filed as 0.5)
[8] = at 50.0 µM (retest, dose inferred, filed as 5.0)

Measured: growth inhibition

CC(=O)OC1CC2C(C)(C)C(=O)C=C[C@]2(C)C2CCC3(C)C(=CC(=O)C3c3ccoc3)[C@]12C (some centres not stated)
active: [3]; [8] 86% | [3]; at 50.0 µM 87%
inactive: [1]; [7] -4% | [1]; [8] 40% | [1]; at 50.0 µM 65.4% | [2]; [7] -8% | [2]; [8] 38% | [2]; at 50.0 µM 65.3% | [3]; [7] -1% | [4]; [7] 19% | [4]; [8] 52% | [4]; at 50.0 µM 18.7% | [5]; [7] 7% | [5]; [8] 58% | [5]; at 50.0 µM 56.9% | [6]; [7] -1% | [6]; [8] 52% | [6]; at 50.0 µM 56.4%

Cc1cc(C)nc(NS(=O)(=O)c2ccc(Nc3c4ccccc4nc4c(C(=O)NCCCN(CCO)CCO)cccc34)cc2)n1
inactive: [1]; [7] -20% | [1]; [8] 20% | [1]; at 50.0 µM 45% | [2]; [7] -13% | [2]; [8] -14% | [2]; at 50.0 µM 25.8% | [3]; [7] -2% | [3]; [8] -5% | [3]; at 50.0 µM -4.65% | [4]; [8] 5% | [5]; [7] -14% | [5]; [8] 3% | [6]; [7] -7% | [6]; [8] 1% | [6]; at 50.0 µM 60.2%
active: [4]; [7] 70% | [4]; at 50.0 µM 74.3% | [5]; at 50.0 µM 78.2%

Clc1nc2nc(Cl)c(Cl)n2nc1Cl
active: [1]; at 50.0 µM 98.5% | [2]; at 50.0 µM 99.7% | [3]; at 50.0 µM 99.5% | [4]; at 50.0 µM 98.8% | [5]; at 50.0 µM 99.3% | [6]; at 50.0 µM 99.5%
inactive: [1]; [7] -4% | [1]; [8] -5% | [2]; [7] -3% | [2]; [8] -7% | [3]; [7] -2% | [3]; [8] -11% | [4]; [7] 4% | [4]; [8] -1% | [5]; [7] -5% | [5]; [8] -8% | [6]; [7] -8% | [6]; [8] -4%

CC(=O)NC1CCC(C2CCCCC2)CC1C1CCCCC1 (configuration not stated)
active: [1]; [8] 85% | [1]; at 50.0 µM 93.6% | [2]; [8] 87% | [2]; at 50.0 µM 95.7% | [3]; [8] 93% | [3]; at 50.0 µM 90.7% | [4]; [8] 82% | [4]; at 50.0 µM 89.7% | [5]; [8] 86% | [5]; at 50.0 µM 95% | [6]; [8] 86% | [6]; at 50.0 µM 92%
inactive: [1]; [7] -2% | [2]; [7] -1% | [3]; [7] 4% | [4]; [7] 1% | [5]; [7] 3% | [6]; [7] -1%

O=C(C(c1ccccc1)c1ccccc1)C(c1ccccc1)c1ccccc1
inactive: [1]; [7] 0% | [1]; [8] -12% | [1]; at 50.0 µM 25% | [2]; [7] -6% | [2]; [8] -13% | [2]; at 50.0 µM 0.85% | [3]; [7] -1% | [3]; [8] -18% | [3]; at 50.0 µM 4.8% | [4]; [7] 2% | [4]; [8] -30% | [4]; at 50.0 µM 43.9% | [5]; [7] 0% | [5]; [8] 28% | [5]; at 50.0 µM -6.25% | [6]; [7] 0% | [6]; [8] -4% | [6]; at 50.0 µM 1.55%

O=[N+]([O-])c1cccc2nc3ccccc3c(NCCN(CCO)CCO)c12
inactive: [3]; at 50.0 µM 52.5% | [5]; at 50.0 µM -17.6% | [6]; at 50.0 µM 58%
active: [1]; [7] 81% | [1]; [8] 94% | [1]; at 50.0 µM 71% | [2]; [7] 88% | [2]; [8] 98% | [2]; at 50.0 µM 73.4% | [3]; [7] 91% | [3]; [8] 98% | [4]; [7] 95% | [4]; [8] 99% | [4]; at 50.0 µM 84.8% | [5]; [7] 79% | [5]; [8] 99% | [6]; [7] 90% | [6]; [8] 96%

CC1(C)C(c2ccccc2)=Nc2ccccc21
active: [2]; [8] 89% | [2]; at 50.0 µM 92.6% | [5]; [8] 94% | [5]; at 50.0 µM 96.7% | [6]; at 50.0 µM 86.2%
inactive: [1]; [7] 0% | [1]; [8] 36% | [1]; at 50.0 µM 34.1% | [2]; [7] 3% | [3]; [7] -13% | [3]; [8] 61% | [3]; at 50.0 µM 32.5% | [4]; [7] -2% | [4]; [8] 62% | [4]; at 50.0 µM 38% | [5]; [7] 9% | [6]; [7] -5% | [6]; [8] 46%

CC(=O)OC1OC(=O)C(C)(C(C)=O)C1C (configuration not stated)
inactive: [1]; [7] 19% | [2]; [7] 10% | [3]; [7] 25% | [4]; [7] 27% | [5]; [7] 23% | [6]; [7] 22%
active: [1]; [8] 95% | [1]; at 50.0 µM 89.9% | [2]; [8] 96% | [2]; at 50.0 µM 89.6% | [3]; [8] 93% | [3]; at 50.0 µM 89.9% | [4]; [8] 81% | [4]; at 50.0 µM 83.2% | [5]; [8] 93% | [5]; at 50.0 µM 89.2% | [6]; [8] 96% | [6]; at 50.0 µM 89.6%

NNC(=O)c1ccc(NC(=O)CSc2nc3ccccc3s2)cc1
inactive: [1]; [7] -4% | [1]; [8] 35% | [2]; [7] 6% | [2]; [8] 28% | [3]; [7] 9% | [3]; [8] 59% | [4]; [7] 0% | [4]; [8] 48% | [4]; at 50.0 µM 31.2% | [5]; [7] 52%
active: [1]; at 50.0 µM 92.7% | [2]; at 50.0 µM 79% | [3]; at 50.0 µM 96.2% | [5]; [8] 82% | [5]; at 50.0 µM 97.8% | [6]; [7] 86% | [6]; [8] 82% | [6]; at 50.0 µM 98.6%
